# Assay outcomes (PubChem)
# CYP2C9 inhib – human CYP2C9 inhibition. P11712. CYP2C9 Supersomes, luciferin-H conversion, luminescence. inhibition, % at 5 µM. actives 20% (n = 96,000);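 active means blocking of liver enzyme CYP2C9 beyond about 50% at 5 µM, limit read from the data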
# CYP2C9 activ – CYP2C9 (human) activation; P11712; recombinant CYP2C9, luciferin-H conversion, luminescence; stronger effect = higher value; factor 1 = untreated enzyme, 0 = blocked; activation factor at 5 µM; actives 1.4% (n = 96,000); AID 1024;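 active means activation factor of 2 or more for CYP2C9 at a 5 µM dose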
# CYP2C19 act – cytochrome P450 2C19 (human) activation. recombinant CYP2C19, luciferin-H EGE luminescence; stronger effect = higher value; 0 = fully inhibited enzyme, 1 = untreated enzyme. activation factor at 5 µM. 96,000 tested, under 10 active;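 active means activation factor of at least 2 at 5 µM in the primary screen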
# CYP2C19 inhib – human CYP2C19 inhibition; actives 21% (n = 96,000); P33261; CYP2C19 Supersomes, luciferin-H EGE luminescence, 30 min; inhibition, % at 5 µM;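 active means CYP2C19 inhibition above a set limit at 5 µM in the primary screen, cut at about 50% in these data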
# PLAP act – activates human placental alkaline phosphatase. P05187. purified PLAP enzyme, luminescent substrate read-out; stronger effect = higher value. actives 1.2% (n = 96,000). activation fold at 20 µM; in the data active means activation fold above about 2
# Target sequence (P05187 whole entry, looked up): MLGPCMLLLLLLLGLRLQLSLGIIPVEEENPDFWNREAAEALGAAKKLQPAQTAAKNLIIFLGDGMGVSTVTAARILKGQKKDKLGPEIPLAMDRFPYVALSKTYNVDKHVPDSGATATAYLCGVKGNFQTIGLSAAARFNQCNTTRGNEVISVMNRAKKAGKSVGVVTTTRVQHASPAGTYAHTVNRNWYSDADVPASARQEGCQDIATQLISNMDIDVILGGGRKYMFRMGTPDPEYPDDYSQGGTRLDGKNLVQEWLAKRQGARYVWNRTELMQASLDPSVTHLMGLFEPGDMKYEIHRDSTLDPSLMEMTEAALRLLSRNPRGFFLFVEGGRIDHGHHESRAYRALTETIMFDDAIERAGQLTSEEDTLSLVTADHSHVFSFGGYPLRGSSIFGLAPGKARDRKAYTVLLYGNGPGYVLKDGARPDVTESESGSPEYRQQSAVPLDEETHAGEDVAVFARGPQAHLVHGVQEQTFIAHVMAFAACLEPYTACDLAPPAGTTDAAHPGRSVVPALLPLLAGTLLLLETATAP
# Hits are given with their value; - = inactive. An excerpt weighted towards active compounds, which were near 31% of everything screened.
SMILES,CYP2C9 inhib,CYP2C9 activ,CYP2C19 act,CYP2C19 inhib,PLAP act
Clc1ccc(OCCn2ccnc2)c2ccccc12,91,-,-,97,-
Cn1nc(-c2ccc(Cl)cc2)c2cc(C(=O)NC3CC3)sc21,-,-,-,-,-
Cc1ccc(C)c(NC(=S)N(CCc2nc3cc(C)c(C)cc3[nH]2)Cc2cccnc2)c1,74,-,-,-,-
CC(=O)c1cccc(NC(=O)N2CCCC2C(=O)Nc2cccc(C)c2)c1 (stereo not drawn),53.0,-,-,-,-
CC(C)CC(NC(=O)C1CCC(C)CC1)C(=O)NCc1ccccn1 (stereo not drawn),-,-,-,-,-
COc1ccc(C(NC(=O)CC(C)C)NC(=O)CC(C)C)cc1OC,-,-,-,-,-
O=C(CCNS(=O)(=O)c1cccc2nsnc12)NC1CCCc2ccccc21 (stereo not drawn),-,-,-,-,-
O=C(N1CCOCC1)C(F)(F)C(=O)N1CCOCC1,-,-,-,-,-
C=CCn1c(O)c(N=NC(=O)CNC(=O)/C=C/c2ccco2)c2ccccc21,70.6,-,-,-,-
COc1ccc(C2CC(c3cccc(OC)c3)n3nc(N)nc3N2)cc1 (stereo not drawn),-,-,-,-,-
COc1ccccc1NC(=O)CSc1nnc(-c2ccncc2)o1,-,-,-,84.2,-
CCC(C)NS(=O)(=O)c1ccc(OCC(=O)N2CCCCC2)cc1 (stereo not drawn),-,-,-,-,-
COc1ccc(-c2nc(C#N)c(NC(C)c3ccccc3)o2)cc1OC (stereo not drawn),53,-,-,-,-
COCCCn1c(=NC(=O)c2ccncc2)c(C#N)cc2c(=O)n3cccc(C)c3nc21,81,-,-,70,-
Cc1cccc(NC(=O)C2CCCN(S(=O)(=O)c3cccc4nsnc34)C2)c1 (stereo not drawn),-,-,-,-,-
CCNc1nc(OCCNC(C)=O)nc(N(C)C)n1,-,-,-,-,-
Nc1ccc(C23CC4CC(CC(CO)(C4)C2)C3)cc1,-,-,-,71.3,-
CO/N=C(/CNC(=O)c1cccc(Cl)c1)c1ccc(Cl)cc1,68,-,-,92,-
Cc1[nH]n(-c2ccccc2)c(=O)c1S(=O)(=O)c1ccccc1,-,-,-,88.4,-
Clc1cccc(-c2nnc(SC/C=C/c3ccccc3)n2Cc2ccco2)c1,67,-,-,65,-
CCc1nnc(NC(=O)CSc2nccn2-c2cccc(C)c2)s1,-,-,-,-,-
O=C(c1ccc2nccnc2c1)N1CCN(Cc2ccc3c(c2)OCO3)CC1,-,-,-,-,-
CCN1C(=O)C(CC(=O)Nc2ccc(OC)cc2)N(Cc2cccnc2)C1=S (stereo not drawn),-,-,-,64.9,-
CC(=O)Nc1ccc(S(=O)(=O)NCc2csc(-c3cccnc3)n2)cc1,-,-,-,-,-
Cc1c(N=Cc2ccncc2)c(=O)n(-c2ccccc2)n1C,-,-,-,65.5,-
SMILES,CYP2C9 inhib,CYP2C9 activ,CYP2C19 act,CYP2C19 inhib,PLAP act
Cc1ccc(S(=O)(=O)N2CCC(C(=O)Nc3ccc4c(c3)OCO4)CC2)cc1,-,-,-,-,-
CC1=C(C#N)C(Nc2cc(C)ccn2)(C(F)(F)F)C(=O)N1 (stereo not drawn),-,-,-,76.1,-
COc1cccc(CN(CC2CCCO2)S(=O)(=O)c2ccc(S(=O)(=O)N(C)C)cc2)c1 (stereo not drawn),-,-,-,-,-
Cc1ccc(-c2nnn(CC(=O)N3CCN(c4nc5ccccc5s4)CC3)n2)cc1,-,-,-,-,-
CC1CCCN(S(=O)(=O)Cc2ccc(Cl)cc2)C1 (stereo not drawn),-,-,-,97,-
Cc1n[nH]c(C)c1N=Nc1cc(Cl)ccc1Cl,-,-,-,-,-
CCCCCOC(=O)Cc1c(O)c2ccccc2n(C)c1=O,-,-,-,78.9,-
CC(C)COC(=O)CCn1[nH]c(=O)c2ccccc2c1=O,-,-,-,-,-
COC(=O)CCC(=O)Nc1ccc(Cl)c(Cl)c1,-,-,-,-,-
C/C(Cl)=C/Cn1c(=O)c2c(nc(Br)n2Cc2ccccc2)n(C)c1=O,-,-,-,-,-
CCn1cc(C(=O)Nc2ccc(OC)c(OC)c2)c2cc(OC)c(OC)cc2c1=O,-,-,-,-,-
CC(C)[C@H](NC(=O)Nc1ccc(Oc2ccccc2)cc1)C(=O)O,-,-,-,-,-
CCCS(=O)(=O)c1nnnn1-c1cccc(OC)c1,-,-,-,-,-
O=C1c2ccccc2C(=O)N1OCc1cccc(Cl)c1,-,-,-,76.0,-
CCn1c2ccccc2c2cc(N=C3SC(CC(=O)Nc4ccccc4)C(=O)N3C)ccc21 (stereo not drawn),87.1,-,-,-,-
Oc1cccc(-c2nc3c4c(ncn3n2)-c2ccccc2CC42CCCC2)c1,-,-,-,-,-
O=C(CCNS(=O)(=O)c1cccc2nsnc12)N1CCN(c2ccccn2)CC1,-,-,-,66,-
COC(=O)NCc1ccc(S(=O)(=O)N2CCOCC2)cc1,-,-,-,-,-
CCc1c(C(=O)Nc2cc(C)cc(C)c2)[nH]c(C)c1C(C)=O,60,-,-,-,-
CC1CC(C)CN(S(=O)(=O)c2cccc3cccnc23)C1 (stereo not drawn),-,2.5,-,68,-
Cc1ccc(S(=O)(=O)NC(=NCC(=O)O)c2ccc(F)cc2)cc1,-,-,-,-,-
CCCNS(=O)(=O)c1ccc(Oc2ncc(C(F)(F)F)cc2Cl)cc1,67.3,-,-,87.1,-
CC(C)NS(=O)(=O)c1ccc(OCC(=O)NCCC2=CCCCC2)cc1,-,-,-,56.5,-
CCn1nc(C)c(/C=N/NC(=O)c2ccc3c(c2)c(C)c(C)n3Cc2ccccc2)c1C,88.9,-,-,85.6,-
CSCCC(NC=C1C(=O)OC(C)(C)OC1=O)C(=O)O (stereo not drawn),-,-,-,-,-
SMILES,CYP2C9 inhib,CYP2C9 activ,CYP2C19 act,CYP2C19 inhib,PLAP act
CC(C)C[C@H](N)c1nnc(S(=O)(=O)Cc2cccc(F)c2)o1,-,-,-,-,-
Cc1nc2sc3c(c2c(=O)[nH]1)CCC3,-,-,-,-,-
O=C(Nc1ccc2c3c(cccc13)CC2)c1ccco1,-,2,-,-,-
O=c1c2ccccc2c2ccccc2c(=O)n1Cc1cccnc1,-,-,-,-,-
CCOc1ccc(N(CC(=O)Nc2cccc(F)c2)S(=O)(=O)c2c(C)noc2C)cc1,-,-,-,-,-
COC(=O)CSc1nnc(-c2ccc(S(=O)(=O)NCc3cccs3)cc2)o1,-,-,-,-,-
Cc1c(C(=O)Nc2ccccn2)oc2ccccc12,-,-,-,-,-
Cc1cc(Cl)c(S(N)(=O)=O)cc1OCC(N)=O,-,-,-,-,-
